# Source: PubChem BioAssay (National Center for Advancing Translational Sciences (NCATS))
# Most compounds without a hit are left out; they make up all but 12% or so of the library.
# G9a inh = blocks human histone lysine methyltransferase G9a; Q96KQ7; G9a H3K9 monomethylation, AlphaScreen, 2 h; Potency, µM (highest dose often 102 µM), actives largely listed as inhibitors; hit rate 8.8% among 350,000; AID 504332; note: nearly all actives have a fitted effect of over 75% in size
#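 Using a bead-based AlphaScreen, monomethylated H3K9 product from 2 h room-temperature reactions (G9a 20 nM, peptide 500 nM, SAM 20 uM) was detected with 0.5 ug/mL rabbit anti-H3K9me1 antibody.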
# PLK1 PBD block = PLK1 (human) polo-box domain binding inhibition | P53350 | Plk1 PBD binding of FITC phosphopeptide, fluorescence polarization | Potency, µM, usual class: inhibitors | hit rate 2.8% among 360,000 | AID 720504; note: series mostly up to about 57 µM; nearly all actives have a fitted effect of over 65% in size
# HP1b chromo inh = blocks HP1-beta chromodomain binding to methylated histone tails; P83916; AlphaScreen HP1-beta / biotin-H3K9me3 peptide binding; Potency, µM (top dose mostly 114 µM), usual class: inhibitors; hit rate 0.56% among 390,000; note: nearly all actives have a fitted effect of over 70% in size
#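 HP1-beta protein (50 nM final) preincubated 30 min at room temperature with biotinylated H3(1-18)K9me3 peptide (50 nM) in PBS pH 7.4, 0.01% Tween-20, then compound added for 30 min. AlphaScreen streptavidin donor/nickel chelate acceptor beads (10 ug/mL final), 30 min dark, luminescence read.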
# JMJD2A Tudor inh = blocks the human JMJD2A Tudor domain; AlphaScreen JMJD2A-Tudor / H3K4me3 peptide binding; Potency, µM (series often up to 114 µM), most hits filed as inhibitors; hit rate 4.4% among 390,000; AID 504339; note: nearly all actives have a fitted effect of over 50% in size
# PI5P4Ka inh = PI5P4K alpha (human) kinase inhibition | hit rate 1.2% among 330,000 | PI5P4Kalpha enzyme, ADP-Glo luminescence, 60 min; stronger effect = lower value | max response, % | AID 652105 | P48426; active = max response of -50% or lower; inconclusive = between -30% and -50%; inactive = -30% or higher; note: value at the top dose of about 77 µM
# Target sequence (P48426 whole entry, looked up): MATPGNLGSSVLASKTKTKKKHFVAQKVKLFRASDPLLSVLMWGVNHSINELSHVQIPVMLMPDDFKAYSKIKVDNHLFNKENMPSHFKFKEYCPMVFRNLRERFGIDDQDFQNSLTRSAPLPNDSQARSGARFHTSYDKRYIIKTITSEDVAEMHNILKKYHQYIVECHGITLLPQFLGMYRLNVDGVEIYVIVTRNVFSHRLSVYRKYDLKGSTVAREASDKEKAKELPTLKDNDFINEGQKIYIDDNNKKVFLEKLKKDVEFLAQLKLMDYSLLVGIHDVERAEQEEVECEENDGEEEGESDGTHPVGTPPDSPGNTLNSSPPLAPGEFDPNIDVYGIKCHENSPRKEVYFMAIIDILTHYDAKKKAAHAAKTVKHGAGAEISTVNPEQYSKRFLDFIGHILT
#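 PI5P4Kalpha ADP-Glo assay; 5 microM ATP final; 60 min RT reaction; HEPES pH 7.4/EGTA/CHAPS, 5% DMSO; controls lacking substrate or enzyme; luminescent end-point.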
# BAZ2B block = inhibitors of human BAZ2B bromodomain. AlphaScreen BAZ2B-H3K14Ac peptide displacement. Potency, µM (titrated, usually from 114 µM), hits mostly inhibitors. hit rate 4.4% among 360,000. AID 504333; note: nearly all actives have a fitted effect of over 60% in size
#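 BAZ2B (50 nM) with biotin-H3(5-23)K14Ac peptide (50 nM) in PBS pH 7.4, 0.01% Tween-20, preformed 30 min, then compound 30 min at room temperature; top concentration 110uM. AlphaScreen streptavidin donor/nickel chelate acceptor beads (10 ug/mL final), 20 min dark, signal read.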
# Numbers stand for hits; i = inactive; ? = inconclusive; nt = not tested or not shown; ! = not confirmed by another sample; [ ] = dose if it differs, or a comment. Unless noted, calls come from the whole dose curve; as a rule, active = well fitted curve in the direction sought with a large enough effect; inconclusive = small, poorly fitted or top-dose-only effect, or another doubt; inactive = no such curve, though single readings can be large; an effect the other way counts as inactive or inconclusive.
SMILES,G9a inh,PLK1 PBD block,HP1b chromo inh,JMJD2A Tudor inh,PI5P4Ka inh,BAZ2B block
Cc1c(N=C2C=CC(=O)c3ccccc32)c(=O)n(-c2ccccc2)n1C,35µM,19µM,10µM,45µM,-62,28µM
CSCCC(NC(=O)c1ccccc1Cl)C(=O)NCCc1ccccn1 (centres undefined),nt,i,i,i,i,nt
FC(F)(F)c1ccccc1Cc1c(-c2ccc(Cl)cc2)nc2ccc(Br)cn12,nt,i,nt,nt,i,nt
Cn1c(=O)c(-c2cc(F)cc(F)c2)nc2cnc(Nc3ccccc3)nc21,i[0.501 µM],nt,nt,nt,nt,nt
O=C1CSc2ccccc2N1,nt,i,i,i,i,nt
CCOc1ccccc1/C=C(\C#N)C(=O)Nc1cccc(C(=O)O)c1,i[12.7 µM],i,i,i,?,i
CCOc1ccc(C(c2c(O)cc(C)n(CCOC)c2=O)N2CCN(c3ccc(F)cc3)CC2)cc1 (centres undefined),18µM,nt,i,i,nt,i
COc1ccc(S(=O)(=O)NC2CCSc3ccccc32)cc1OC (centres undefined),50.1µM,i,i,i,i,i
CCCCNC(=O)CCCn1c(=O)c2ccccc2n(Cc2cccc(Cl)c2)c1=O,i,nt,i,i,nt,i
CCOC(=O)C1(Cc2ccc(OC)cc2)CCN(C(=O)c2cc(C)nn2C)CC1,i[0.501 µM],i,i,i,i,i
Cc1c(C)n(C)c2ccc(C(=O)NCCc3ccc(Cl)cc3)cc12,i,nt,i,i,nt,i
COC(=O)CCC(=O)OC1(C)C(=O)C2=CN(Cc3ccc(OC)cc3)C(c3ccc(OC)cc3)=CC2=C(Br)C1=O (centres undefined),nt,?,?,50µM,i,nt
CCOC(=O)c1[nH]cc(-c2ccccc2)c1N1CCOCC1,?,5.3µM,?,?,?,i
Cc1ccc(CNCC(=O)Nc2cccc(S(=O)(=O)NC3=NCCCCC3)c2)cc1,40µM,i,?,7.9µM,i,?
Cc1ccccc1C(OCCN(C)C)c1ccccc1 (centres undefined),40µM!,?,i,28µM!,i,i
Cn1c(Cn2nnc3ccccc32)nnc1SCC(=O)c1ccc(F)cc1,35µM,i,i,45µM,nt,i
COc1cccc(NC2=C(C#N)C(=O)NC(c3cccc(OC)c3O)S2)c1 (centres undefined),45µM,i,i,i,?,i
NC(=O)c1ccc(NC(=O)CS(=O)(=O)c2cn(CC(=O)N3CCCCC3)c3ccccc23)cc1,?,i,nt,i,i,i
CC1(C)CC(=O)C2=C(C1)OC(N)=C(C#N)C21CCN(Cc2ccccc2)CC1,28µM,i,i,i,i,i
O=C(NCCS(=O)(=O)c1ccc(Br)cc1)c1ccc(F)cc1,nt,i,i,i,i,i
Cn1c2ccccc2c2cnn(CC(=O)NCCCN3CCCCC3)c(=O)c21,i,nt,i,i,nt,i
Nc1ncnc2c1c(-c1ccc(Oc3ccccc3)cc1)cn2C1CCCC1,14µM,i,?,45µM,i,40µM
CC1Cc2ccccc2N1C(=O)CSc1ncc(-c2ccc(F)cc2)n1C (centres undefined),?,i,?,56.2µM,i,28.2µM
COc1ccc(C2(NC(C)=O)CCN(Cc3cccnc3)CC2)cc1,nt,i,i,i,i,i
N/C(Cc1ccc([N+](=O)[O-])cc1)=N\OC(=O)c1ccc([N+](=O)[O-])cc1,8.9µM,i,?,?,i,?
SMILES,G9a inh,PLK1 PBD block,HP1b chromo inh,JMJD2A Tudor inh,PI5P4Ka inh,BAZ2B block
Cc1nc(SCC(=O)NCCN2C(=O)CSC2=O)nc(C)c1C,nt,i,i,i,i,nt
COc1ccccc1N1C(=O)[C@@H]2[C@H](C1=O)[C@H](C(=O)c1ccc(OC(C)=O)cc1)N1N=CC=C[C@@H]21,5µM,?,i,i,i,i
CCN1CCN(CC(=O)c2cc(Cl)ccc2Cl)CC1,14µM,i,i,i,i,i
Cc1cc(Br)cn2c(Cc3ccsc3)c(-c3ccc(Cl)cc3)nc12,nt,?,nt,nt,i,nt
CO[C@]12C(COC(N)=O)C3=C(C(=O)C(C)=C(N)C3=O)N1CC1NC12 (some centres undefined),i[2.33 µM],nt,nt,nt,nt,nt
CC(=O)c1ccc(-c2c(C3C4C=CCCC4(C)C(=O)N3Cc3ccccc3)ccc3ccccc23)cc1 (centres undefined),nt,nt,i,i,nt,nt
C#CCOCCOCCOCCNc1nc(N2CCN(C(=O)C([C@@H](C)CC)n3cc(C(N)CO)nn3)CC2)nc(N2CCN(C(=O)[C@H](CCC(=O)O)n3cc(C(N)Cc4ccc(O)cc4)nn3)CC2)n1 (some centres undefined),i[12.7 µM],nt,nt,nt,nt,40µM
Cc1cccc(C)c1NC(=O)C(c1ccnc2ccccc12)n1c(=O)c(-c2ccco2)nc2ccccc21 (centres undefined),nt,i,nt,nt,-72,nt
O=S(=O)(c1ccccc1)N1CCN(Cc2cccc(Br)c2)CC1,nt,i,?,28µM,i,nt
